# Source: PubChem (National Center for Advancing Translational Sciences (NCATS))
# This is a sample that favours compounds with a hit; in the whole collection about 1.4% have one here.
# Vif-A3F inh: inhibitors of Vif-A3F interaction; HeLa A3F-eYFP + Vif (tagged APOBEC3F with the HIV-1 protein that degrades it), YFP fluorescence increase; Potency, µM (highest dose often 46.1 µM), for the others: at the highest dose activity, negative = active; actives 0.2% (n = 390,000); further: potency means the concentration at half of the fitted maximal effect; % of control where 0% means no effect; nearly all actives have a fitted effect of over 65% in size
#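 Fluorescence increase (Ex 488/Em 500-530) after overnight compound treatment at 37 deg C flags inhibition of Vif-driven A3F-eYFP loss in stable HeLa A3F-eYFP/Vif cells seeded overnight beforehand.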
# Vif-A3G inh: inhibitors of Vif-APOBEC3G interaction; HeLa A3G-eYFP + Vif (tagged APOBEC3G with the HIV-1 protein that degrades it), YFP fluorescence, overnight; actives 0.076% (n = 410,000); Q9HC16; Potency, µM (top dose mostly 46.1 µM), without a hit: top-dose activity, negative = active, most hits filed as inhibitors; AID 602310; further: potency means the concentration at half of the fitted maximal effect; on the % scale 0 is the no-effect control and ±100 the full control effect; nearly all actives have a fitted effect of over 60% in size
#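 Read-out is eYFP fluorescence (Ex 488/Em 500-530) from Vif-expressing HeLa A3G-eYFP cells; more signal means A3G escaped Vif-mediated degradation. Cells plated overnight, compound pinned in, incubated overnight at 37 deg C.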
# pAkt inh: blocks phosphorylation of Akt; Neuro2A IGF-stimulated pAkt S473 HTRF, 20 min; hits give low values; activity change, % for hits at 50 µM; actives 0.32% (n = 360,000); AID 651550; in the data active means activity change below about -80%; inconclusive means mostly about -51% to -80%; further: on the % scale 0 is the no-effect control and ±100 the full control effect
#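 Single-point screen (50 µM final compound) in Neuro2A cells stimulated 20 min with 6 nM IGF at 37 deg C. After lysis, Ser473-phosphorylated Akt read by HTRF (ex 330 nm, em 615/665 nm) as the 665/615 ratio.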
# ASM inhibitor: inhibitors of human secretory acid sphingomyelinase; placental ASM, HMU-PC fluorogenic substrate, 60 min; Potency, µM (titrated, usually from 57.5 µM), inactives show at the highest dose activity change, negative = inhibition, actives largely listed as inhibitors; actives 0.006% (n = 340,000); AID 504937; further: potency means the concentration at half of the fitted maximal effect
# Target sequence (P17405 47-631 limits assumed): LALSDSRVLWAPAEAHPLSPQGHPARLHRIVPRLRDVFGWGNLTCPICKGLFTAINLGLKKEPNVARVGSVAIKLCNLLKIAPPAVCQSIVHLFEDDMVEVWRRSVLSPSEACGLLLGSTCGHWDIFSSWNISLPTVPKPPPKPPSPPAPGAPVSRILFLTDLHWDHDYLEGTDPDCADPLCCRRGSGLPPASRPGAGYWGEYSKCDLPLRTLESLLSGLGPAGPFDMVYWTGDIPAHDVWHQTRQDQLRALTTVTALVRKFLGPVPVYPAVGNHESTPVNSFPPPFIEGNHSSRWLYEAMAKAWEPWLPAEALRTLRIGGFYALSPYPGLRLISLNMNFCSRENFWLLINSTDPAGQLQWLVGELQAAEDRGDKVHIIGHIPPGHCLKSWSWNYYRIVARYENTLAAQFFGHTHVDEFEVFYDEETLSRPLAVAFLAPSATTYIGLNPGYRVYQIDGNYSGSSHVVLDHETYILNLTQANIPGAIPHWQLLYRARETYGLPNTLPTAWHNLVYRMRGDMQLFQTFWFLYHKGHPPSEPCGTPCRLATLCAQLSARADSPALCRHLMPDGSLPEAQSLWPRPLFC
#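 Steps: dispense placental human ASM, pin compound, wait 10 min at room temperature, add HMU-PC0 substrate at 9 uM final, incubate 60 min at 37 °C, add stop solution raising pH to 10, read fluorescence.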
# ALOX12 inh: ALOX12 (human) lipoxygenase inhibition | P18054 | purified 12hLO, xylenol orange hydroperoxide absorbance | Potency, µM (highest dose often 108 µM), without a hit: top-dose activity change, negative = inhibition, most hits filed as inhibitors | actives 1.1% (n = 580,000); further: potency means the concentration at half of the fitted maximal effect; on the % scale 0 is the no-effect control and ±100 the full control effect
#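 Hydroperoxide product was detected by ferrous iron/xylenol orange as the 573 to 405 nm absorbance ratio. Arachidonic acid at 40 uM (final) was turned over for 30 min at room temperature by 150 nM human 12hLO, pH 7.0 Hepes buffer, after 15 min compound preincubation.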
# TSG101-PTAP inh: blocks PTAP/TSG101 interaction to inhibit HIV-1 budding. Fluorescence polarization, FITC-PTAP peptide / Tsg101 binding. 340,000 tested, under 10 active. Q99816. Potency, µM (highest dose often 115 µM), without a hit: top-dose activity change, negative = inhibition, usual class: inhibitors; active means well fitted inhibition curve with a large enough effect in the main read-out, with a control signal flat, not every such curve was filed as active; inconclusive means small, poorly fitted or top-dose-only effect, or effect the other way, or a change in a side signal; inactive means no such curve, though single readings can be large or run the other way; further: potency means the concentration at half of the fitted maximal effect; % of control where 0% means no effect
#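 Fluorescence polarization binding of Tsg101 binding domain (10 uM final) to FITC-labeled PTAP peptide (50 nM final) in HEPES pH 7.5 buffer with NaCl, Tween 20, EDTA, TCEP. Compounds added before peptide; binding 20 min at RT.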
# Starred values were filed as active, the others as inactive; i = inactive; ? = inconclusive; . = no result given; [ ] = remark or other dose. Unless noted, the call rests on the fitted dose curve; in most records, active means well fitted curve in the direction sought with a large enough effect; inconclusive means small, poorly fitted or top-dose-only effect, or another doubt; inactive means no such curve, though single readings can be large; an effect the other way counts as inactive or inconclusive.
SMILES,Vif-A3F inh,Vif-A3G inh,pAkt inh,ASM inhibitor,ALOX12 inh,TSG101-PTAP inh
CCn1c(SCC(=O)NC2CC2)nnc1-c1cccs1,1%,1%,i,0%,177%,-4%
COc1ccc(Br)cc1C1CC(=O)N2CN(Cc3ccccc3)CSC2=C1C#N (stereo unspecified),3%,-3%,i,-3%,?,-2%
COc1ccc(Sc2ccc(/C=C3\C(=O)NN(c4ccccc4)C3=O)o2)cc1,0%,-3%,i,-9%,28µM*,-1%
CCC1S/C(=C(\C#N)C(=O)NCc2ccco2)N(c2ccc(Br)cc2)C1=O (stereo unspecified),2%,-5%,-107%*,-1%,?,4%
COc1cc(/C=C(/C#N)c2nc3ccccc3[nH]2)cc(OC)c1,.,.,.,.,12%,.
Cc1cc(C)c2nc(NNC(=O)c3ccc(S(=O)(=O)N4CCCC(C)C4)cc3)sc2c1 (stereo unspecified),-7%,-21%,i,-20%,5.6µM*,-1%
O=C1C=C(c2ccccc2)C[C@H](c2cccs2)[C@H]1n1nnc([N+](=O)[O-])n1,-1%,-17%,i,-9%,50µM*,0%
NC(=S)Nc1ccc(S(=O)(=O)c2ccc(NC(N)=S)cc2)cc1,1%,1%,i,1%,40µM*,-2%
O=C1NN(c2ccc(Cl)cc2)C(=O)/C1=C\c1ccc(-c2cccc(C(=O)O)c2)o1,8%,-1%,i,-1%,40µM*,-2%
CC(C)CCNC(=O)c1cc(-c2ccco2)nc2ccccc12,3%,-4%,i,123%,?,-8%
CC(C)(C)NC(=O)c1ccc2c(c1)N(CC(=O)N1CCCCC1)C(=O)C(C)(C)O2,-9%,-4%,i,3%,-17%,-2%
Cc1ccccc1C(=O)Nc1ccc2oc(-c3ccccc3)cc(=O)c2c1,.,.,.,.,-27%,.
CNC(=O)CCC[C@H]1NC[C@@H]2CC1CN(Cc1ccccc1)C2,.,.,.,.,8.9µM*,.
CN(C(=O)Cn1nc(-c2ccccc2F)ccc1=O)C1CCS(=O)(=O)C1 (stereo unspecified),.,.,.,.,22%,.
S=C(NCCc1ccccn1)NC1CCCCC1,-14%,0%,i,6%,21%,-1%
CN1[C@@H](CCC(=O)NCc2cccs2)CNC(=O)[C@@H]2[C@H]1CCN2Cc1ccccc1,.,.,.,.,29%[176 µM],.
Cc1oc(-c2ccccc2)nc1CN1C(=O)CSc2ccc(S(=O)(=O)N3CCCCCC3)cc21,.,.,.,.,-6%,.
CC(CN1CCCCC1)OC(=O)c1cccc(F)c1 (stereo unspecified),9%,2%,i,-3%,56µM*,-2%
CCn1ncc(CN2CC[C@H]3C(=O)NCCCCCCN(Cc4ccncc4)[C@@H]3C2)c1C,.,.,.,.,123%,.
COC(=O)c1c(C)sc(-c2c(-c3ccc4c(c3)OCCO4)[nH]c3[nH]c(=O)[nH]c(=O)c23)c1O,.,.,.,.,25µM*,.
Cc1ccc2c(c1)S/C(=C/c1ccc[n+](C)c1)N2CCO,?,?,i,-8%,0%,0%
Brc1cc(Br)c2ncnc(N3CCCCC3)c2c1,13%,12%,-82%*,-9%,43%,-3%
CCCCOc1ccccc1Cn1c(=O)oc2ccccc21,-2%,-5%,-112%*,-4%,4%,-5%
O=C(c1ccc(F)cc1)N1CCC2(CC1)NC(=O)N(c1ccccc1Cl)N2,.,.,.,.,1.3µM*,.
Cn1c(N/N=C/c2cc3ccccc3nc2Cl)nc2ccccc21,22µM*,11µM*,i,-1%,-8%,?
SMILES,Vif-A3F inh,Vif-A3G inh,pAkt inh,ASM inhibitor,ALOX12 inh,TSG101-PTAP inh
C1CNC(CN2CCOCC2)C1 (stereo unspecified),.,.,.,.,8.9µM*,.
CC(O)(P(=O)(O)O)P(=O)(O)O,0%,0%,i,14µM*,?,1%
O=c1cc(CN(Cc2ccccc2)Cc2ccccc2)c2ccccc2o1,.,-3%,i,.,-3%,.
COc1ccccc1-c1n[nH]c(=S)n1N,9%,1%,i,1%,14µM*,0%
COc1cccc2sc(N(CCN(C)C)C(=O)/C=C/c3cccs3)nc12,-5%,-15%,i,-2%,1%,0%
C=CCN(CC=C)Cc1ccc(C(=O)OC)o1,7%,5%,-110%*,3%,10%,0%
CCCc1noc(-c2ccn3c(CNC(=O)c4ccc(CC)cc4)nnc3c2)n1,.,.,.,.,40µM*,.
Cc1ccc(Nc2c(-c3ccc(C)o3)nc3cccc(C)n23)cc1,-30%,-4%,.,.,45µM*,.
COc1ccc(C(=O)OCC(=O)Nc2ncc([N+](=O)[O-])s2)cc1OC,-5%,-5%,i,-2%,35µM*,-6%
Fc1ccc(Br)cc1/C=N/N1CCN(c2ccccc2)CC1,2%,-8%,i,-3%,0%,3%
CC(=O)Nc1ccc(S(=O)(=O)NNc2cccc(C)c2)cc1,0%,-9%,i,-13%,2µM*,-2%
Cc1ccc(O)c(NC(=O)CCC2CCCCC2)c1,-3%,-6%,i,-7%,134%,0%
CC1=C(C)C(C)=C(C#N)C(=C(C#N)C#N)N1,7%,-1%,i,278%,1.1µM*,-10%
Cc1c(NC(=O)c2ccc([N+](=O)[O-])cc2)cccc1-c1nc2ccccc2o1,.,.,.,.,0%,.
O=C(CC1C(=O)NCCN1C(=O)Nc1ccc(Cl)cc1)Nc1ccc(F)cc1 (stereo unspecified),0%,-23%,i,?,40µM*,-7%
Cn1ncc2c(=S)nc(Cl)[nH]c21,?,-13%,i,5%,7.1µM*,-5%
COc1cccc(C2C(C#N)=C(N)Oc3nc[nH]c(=O)c32)c1 (stereo unspecified),.,.,.,.,-3%,.
CSc1nc(SCC(=O)NCc2ccco2)c2c3c(sc2n1)COC(C)(C)C3,-7%,?,i,8%,?,-1%
Oc1ccc(-c2nc(-c3ccc(Cl)cc3)cs2)cc1,.,.,.,.,14µM*,.
COc1ccc(C2=Nc3ccccc3N(C(=O)c3ccc4c(c3)OCO4)C2C(=O)Nc2c(C)cccc2C)cc1 (stereo unspecified),.,.,i,.,-60%,.
CCN(CC)c1ccc(C(=C2C=CC(=[N+](CC)CC)C=C2)c2ccccc2)cc1,1%,?,i,-20%,22µM*,-2%
CC(C)NC(=O)C(C#N)(Cc1ccc(C#N)cc1)Cc1ccc(C#N)cc1,.,.,.,.,62%,.
CCOc1cc(C2/C(=C(\O)c3ccc(Cl)cc3)C(=O)C(=O)N2c2cc(C)on2)ccc1O (stereo unspecified),.,.,.,.,16µM*,.
Cn1cccc1/C=C1\CC(C(C)(C)C)C/C(=C\c2cccn2C)C1=O (stereo unspecified),?,7.9µM*,i,?,?,?
Cn1cccc1/C=N/n1c(-c2ccc(Cl)cc2)n[nH]c1=S,5%,-3%,i,3%,?,0%
